# Reference: the supplement of paper PMC7156485
# ± gives the standard deviation of the averaged measurements.
# Key:
# Settings in all cases: concentration: 10 µM; 24 h
# HCC1569 [1] = assay: cell number relative to DMSO (% of DMSO); higher = more cells (less growth inhibition / toxicity)
# Method in brief: (§1)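 After 24 h at 37 °C with compounds at 10 µM, in triplicate, HCC1569 and TDF cells were fixed with 3.7% formaldehyde. Immunostaining used a rabbit anti-H1.0 antibody and an AlexaFluor 647 secondary, with DAPI, and six fields per well were imaged at ×10. H1.0 nuclear intensity or cell number is presented as percent of the plate control, from the median of replicates, with HCC1569 values smoothed for positional effects.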
# TDF [2] = assay: as above
# Method in brief: as §1
# TDF [3] = assay: H1.0 immunofluorescence intensity relative to DMSO (% of DMSO); higher = stronger H1.0 induction, active = 120 or more
# Method in brief: as §1
# HCC1569 [4] = assay: H1.0 immunofluorescence intensity relative to DMSO (% of DMSO); higher = stronger H1.0 induction, active = 140 or more
# Method in brief: as §1
# 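Throughout, for H1.0 immunofluorescence intensity relative to DMSO: TDF is a line of transformed human dermal fibroblasts of mesenchymal origin.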
# 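Throughout, for cell number relative to DMSO: TDF denotes transformed human dermal fibroblasts of mesenchymal origin.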
Compound,cell number (HCC1569 [1]),cell number (TDF [2]),H1.0 immunofluorescence intensity (TDF [3]),H1.0 immunofluorescence intensity (HCC1569 [4])
COc1cc2c(cc1OC)C(=O)C(CC1CCN(Cc3ccccc3)CC1)C2.Cl.Cl (stereo not given) [Donepezil.HCl],101,114,95.8 (inactive),105 (inactive)
CC(Cc1ccc(O)c(O)c1)(NN)C(=O)O.O (stereo not given) [Carbidopa.H2O],103,107,99.8 (inactive),104 (inactive)
Cn1cnc2c(NCc3ccccc3)nc(NCCO)nc21,94.5,107,103 (inactive),107 (inactive)
CC(C)c1[nH]n(-c2c(Cl)cccc2Cl)c2nc(Cc3ccc(OCCO)cc3)nc(=O)c1-2 [Cdk/Crk Inhibitor],55,26.7,131 (active),143 (active)
CN1CCN(C2=Nc3ccccc3Oc3ccc(Cl)cc32)CC1.O=C(O)CCC(=O)O [Loxapine succinate],101,94.3,95.8 (inactive),110 (inactive)
CCOC(=O)C1=C(C)NC(C)=C(C(=O)OCC)C1c1ccccc1C=CC(=O)OC(C)(C)C [Lacidipine],93.2,93.4,98.1 (inactive),125 (inactive)
CS(=O)(=O)O.C[C@H](NCc1ccc(OCc2cccc(F)c2)cc1)C(N)=O,99.7,102,97.6 (inactive),98.6 (inactive)
Cc1[nH]c2ccccc2c1CCNC(=O)c1ccccc1F [2-fluoro-N-[2-(2-methyl-1H-indol-3-yl)ethyl]benzamide],100,106,110 (inactive),93.6 (inactive)
O=C(O)CCc1nc(-c2ccccc2)c(-c2ccccc2)o1 [Oxaprozin],104,101,96.9 (inactive),97.7 (inactive)
CCCCCCCCCCCCCCCC(=O)OCC(COP(=O)(O)O)OC(=O)CCCCCCCCCCCCCCC (stereo not given) [Dipalmitoylphosphatidic acid],94.8,107,89.8 (inactive),107 (inactive)
NC(N)=NCc1cccc(I)c1 [N-(3-iodobenzyl)guanidine],108,97.3,104 (inactive),105 (inactive)
COc1cc2c(N3CCN(C(=O)Nc4ccc(OC(C)C)cc4)CC3)ncnc2cc1OCCCN1CCCCC1 [Tandutinib],101,100,97.9 (inactive),99.5 (inactive)
CC(C)(C)c1nc2c3cc[nH]c(=O)c3c3cc(F)ccc3c2[nH]1,110,103,87 (inactive),101 (inactive)
CCCCCCC=CCCCCCCCC(=O)O [9(Z)-Hexadecenoic acid],98.8,104,97.9 (inactive),101 (inactive)
COc1c(C)c2c(c(O)c1CC=C(C)CCC(=O)O)C(=O)OC2 [Mycophenolic Acid],78.3 ± 3.8,63.3 ± 4.9,104 (inactive),116 (inactive)
O=c1c(-c2ccc(F)cc2)c(-c2ccncc2)[nH]n1-c1ccc(Cl)cc1 [p38 MAP Kinase Inhibitor],102,111,95.2 (inactive),110 (inactive)
N#CC(=C(N)Sc1ccccc1N)c1cccc(C(O)c2ccncc2)c1 (stereo not given) [MEK Inhibitor I],77.2,86.8,98.7 (inactive),176 (active)
"CN1C2CCC1CC(NC(=O)c1nn(C)c3ccccc13)C2.O=C(O)C=CC(=O)O (stereo not given) [LY-278,584 maleate]",104,94.8,99.1 (inactive),93 (inactive)
CC1CCCC(C)N1NC(=O)c1ccc(Cl)c(S(N)(=O)=O)c1 (stereo not given) [Clopamide],100,104,94.9 (inactive),104 (inactive)
Cc1ccc(S(=O)(=O)NC(=O)NN2CC3CCCC3C2)cc1 (stereo not given) [Gliclazide],101,106,89 (inactive),114 (inactive)
COc1ccc(C=Cc2cc(OC)cc(=O)o2)cc1 [Yangonin],98.9,80.2,104 (inactive),100 (inactive)
CC=C(C)C(=O)OC1CC(C)=CC(=O)C2(C)CCC(O)(C(C)C)C12 (stereo not given) [Lapidin],104,102,95.4 (inactive),93.9 (inactive)
CC(C)(C)c1nc2c3cc[nH]c(=O)c3c3cc(F)ccc3c2[nH]1 [JAK Inhibitor I],99.8,99.5,90.3 (inactive),126 (inactive)
CC1COc2c(C3(N)CC3)c(F)cc3c(=O)c(C(=O)O)cn1c23 (stereo not given) [Pazufloxacin],104,110,94.1 (inactive),104 (inactive)
COc1ccc2c(c1)CCC1C2CCC2(C)C(NCCCCCCN3C(=O)C=CC3=O)CCC12 (stereo not given),103,111,88.6 (inactive),103 (inactive)

Compound,cell number (HCC1569 [1]),cell number (TDF [2]),H1.0 immunofluorescence intensity (TDF [3]),H1.0 immunofluorescence intensity (HCC1569 [4])
O=C(O)c1ccc(O)c2ncccc12 [8-hydroxy-5-quinolinecarboxylic acid],102,99.2,94.9 (inactive),98 (inactive)
O=C1CC(c2ccccc2)Oc2cc(O)cc(O)c21 (stereo not given) [Pinocembrin],106,100,99 (inactive),91.1 (inactive)
Cc1nn(C)c2nc(NNC(=O)Nc3cc(Cl)nc(Cl)c3)cc(C(C)C)c12,66,12.8,170 (active),140 (active)
NC(N)=NCCCCN=C(N)N.O=S(=O)(O)O [Arcaine sulfate],104,107,89 (inactive),92.3 (inactive)
O=c1c(-c2ccc(O)cc2)coc2cc(O)cc(O)c12 [Genistein],97.9 ± 4.4,99 ± 4.5,92.8 (inactive),97.6 (inactive)
Nc1ccc2ncnc(NCCc3ccc(Oc4ccccc4)cc3)c2c1 [NF-kB Activation Inhibitor],66.3,70.7,106 (inactive),164 (active)
CC(C)(C)c1ccc(S(=O)(=O)C=CC#N)cc1,50.3,92.1,98.3 (inactive),135 (inactive)
"COC1C=CC=C(C)C(=O)NC2=CC(=O)C=C(C2=O)C(OC)C(C)CC(OC)C(OC)C(C)C=C(C)C1OC(N)=O (stereo not given) [Herbimycin A, Streptomyces sp.]",62.4,54.7,88.3 (inactive),180 (active)
O=C(OC1Cc2c(O)cc(O)cc2OC1c1cc(O)c(O)c(O)c1)c1cc(O)c(O)c(O)c1 (stereo not given) [Epigallocatechin gallate],105,97,94.8 (inactive),100 (inactive)
CCCCCC(=O)C=CC1C(O)CC(O)C1CC=CCCCC(=O)O (stereo not given) [15-keto-prostaglandin F2a],101,108,92.9 (inactive),103 (inactive)
"CN(C)C(N)=NCCCC(N)C(=O)O.Cl (stereo not given) [N^G,N^G-Dimethylarginine hydrochloride]",104,96.5,91.6 (inactive),94.5 (inactive)
CCCCCC(CC(=O)NO)C(=O)NC(C(=O)N1CCCC1CO)C(C)C (stereo not given) [Actinonin],101,89,108 (inactive),111 (inactive)
Cl.N=c1c[n+](N2CCOCC2)[n-]o1 [3-Morpholinosydnonimine hydrochloride],104,108,94.1 (inactive),88.8 (inactive)
CCC(C)C1OC2(CCC1C)CC1CC(CC=C(C)C(OC3CC(OC)C(OC4CC(OC)C(O)C(C)O4)C(C)O3)C(C)C=CC=C3COC4C(O)C(C)=CC(C(=O)O1)C34O)O2 (stereo not given) [Ivermectin],102 ± 2.5,103 ± 8.2,92.8 (inactive),93.7 (inactive)
CCCN(CCC)CCc1cccc2c1CC(=O)N2.Cl [Ropinirole hydrochloride],101,95.8,96.1 (inactive),101 (inactive)
"Cl.Cl.O=S(=O)(NCCNCC=Cc1ccc(Br)cc1)c1cccc2cnccc12 [H-89, Dihydrochloride]",96.6,110,92.7 (inactive),129 (inactive)
Cc1ccc(-c2n[nH]c3c2C(c2cccc(O)c2)N(c2ccc(C(=O)O)cc2)C3=O)cc1 (stereo not given),103,92.6,95 (inactive),116 (inactive)
CC(C)C1C2CCC(C2)C1N.Cl (stereo not given),99.9,105,93 (inactive),90.8 (inactive)
CNC(=C[N+](=O)[O-])NCCSCc1ccc(CN(C)C)o1.Cl [Ranitidine.HCl],110,106,95.3 (inactive),103 (inactive)
Brc1c(NC2=NCCN2)ccc2nccnc12,103,102,90.2 (inactive),96.8 (inactive)
CC(=O)OC12COC1CC(O)C1(C)C(=O)C(O)C3=C(C)C(OC(=O)C(O)C(NC(=O)OC(C)(C)C)c4ccccc4)CC(O)(C(OC(=O)c4ccccc4)C21)C3(C)C (stereo not given) [Docetaxil],61.6,13,147 (active),144 (active)
CCC1C(=O)OCC1Cc1cncn1C.Cl (stereo not given) [Pilocarpine.HCl],102 ± 2.4,94.48 ± 0.24,97.6 (inactive),102 (inactive)
CCCCCC(O)C=CC1C(O)CC(O)C1CC=CCCCC(=O)O (stereo not drawn) [8-Epi-prostaglandin F2a],102,110,96.2 (inactive),100 (inactive)
CC(C(=O)O)c1ccc2c(c1)Cc1cccnc1O2 (stereo not given) [Pranoprofen],98.6,94.7,103 (inactive),102 (inactive)
CC[N+](CC)(CC)CCOc1cccc(OCC[N+](CC)(CC)CC)c1OCC[N+](CC)(CC)CC.[I-].[I-].[I-] [Gallamine triethiodide],101,99,98.8 (inactive),123 (inactive)
